Unmarked numbers belong to inactive results. Results filed as inconclusive are left out. Active and inactive are the calls of the source. Calls follow the shape of the dose curve; as a rule, active = well fitted curve in the direction sought with a large enough effect; inconclusive = small, poorly fitted or top-dose-only effect, or another doubt; inactive = no such curve, though single readings can be large; an effect the other way counts as inactive or inconclusive.

Experiment [1] in a line: qHTS assay for measurement of the activity of small molecule inhibitors on Zika virus induced Caspase-3 activity in human astrocytoma cells (AID 1224859). The method, boiled down: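 Caspase activation in ZIKV-infected SNB-19 cells (2 FFU/cell, 6 h) measured by Caspase-Glo 3/7 luminescence after 30 min RT; compound pre-incubated 1 h; normalised to uninfected and infected controls.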
For orientation: Quantitative high-throughput screening tests each substance at several concentrations.

The nature of experiment [2]: qHTS assay to identify small molecule inhibitors of chordoma cells - UCH-1 (AID 1259355). Also: nearly all actives have a fitted effect of over 55% in size. In a few lines: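 Luminescent ATP read-out (CellTiter-Glo, 30min at room temperature) measured viability of UCH-1 cells exposed for 48hr to test drugs at 15 concentrations, co-dosed with a five-agent combination of auranofin, camptothecin, doxorubicin, rubitecan and topotecan.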

The nature of experiment [3]: qHTS assay to identify small molecule inhibitors of chordoma cells - UCH-2 (AID 1259356). Also: series mostly up to about 46 µM.
The nature of experiment [4]: P-glycoprotein substrates identified in KB-8-5-11 adenocarcinoma cell line, qHTS therapeutic library screen (AID 1346987). Also: series mostly up to about 44 µM; nearly all actives have a fitted effect of over 65% in size. In a few lines:
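KB-8-5-11: colchicine-selected sub-line of KB-3-1 over-expressing P-gp; assay medium lacked colchicine. 72 h drug exposure at 37 degree C, CellTiter-Glo.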

Experiment [5] in a line: NS1 protein of Zika virus - qHTS assay to identify small molecule inhibitors in human HEK 293 cells (AID 1347053). Also: series mostly up to about 46 µM; nearly all actives have a fitted effect of over 55% in size. The method, boiled down: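 Following 20 h seeding, HEK 293 cells took compound, then 1 h later ZIKV MR766 (MOI = 0.5). Incubation ran 24 h at 37 C before TR-FRET detection of NS1; a drop in signal indicates inhibition.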
Experiment [6] in a line: qHTS of pediatric cancer cell lines to identify multiple opportunities for drug repurposing: Primary screen for TC32 cells (AID 1347089). Also: nearly all actives have a fitted effect of over 60% in size. Also: potency is read from the fitted curve at half-maximal effect. The method, boiled down: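 Luminescent ATP read-out (CellTiter-Glo) of metabolically active TC32 cells after 48 h exposure. Concentration-response curves came from 11-point (MIPE, 0.78 nM–46 µM) or 8-point (NPC, 0.59 nM–46 µM) primary titrations; follow-up used 11 points.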

Experiment [7] can be described thus: qHTS of pediatric cancer cell lines to identify multiple opportunities for drug repurposing: Primary screen for DAOY cells (AID 1347090). Also: series mostly up to about 46 µM; nearly all actives have a fitted effect of over 55% in size. In a few lines: (§1)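 Eight- or eleven-point concentration series, 48 h treatment at 37 degrees C in growth media; readout CellTiter-Glo luminescence. Potency and efficacy were taken from the concentration-response curves.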
The nature of experiment [8]: qHTS of pediatric cancer cell lines to identify multiple opportunities for drug repurposing: Primary screen for SJ-GBM2 cells (AID 1347091). The method, boiled down:
as §1

Experiment [9] can be described thus: qHTS of pediatric cancer cell lines to identify multiple opportunities for drug repurposing: Primary screen for SK-N-MC cells (AID 1347093). Also: series mostly up to about 46 µM. The method, boiled down:
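Metabolically active cells were quantified by ATP-dependent luminescence (CellTiter-Glo, 15 min at room temperature) following 48 h treatment. Cells had been plated at 500-1,000 per well and settled for 5 h beforehand.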

Experiment [10] in a line: qHTS of pediatric cancer cell lines to identify multiple opportunities for drug repurposing: Primary screen for BT-37 cells (AID 1347094). Also: series mostly up to about 57 µM. In a few lines:
(§2)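 Cells plated at 500-1,000/well in growth medium, compounds added after 5 h. MIPE tested at 11 points (from 0.78 nM), NPC at 8 points (from 0.59 nM). CellTiter-Glo luminescence after 48 h; concentration-response curves from primary screen.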

Experiment [11] in a line: qHTS of pediatric cancer cell lines to identify multiple opportunities for drug repurposing: Primary screen for NB-EBc1 cells (AID 1347095). The method, boiled down: as §2
Experiment [12] in a line: qHTS of pediatric cancer cell lines to identify multiple opportunities for drug repurposing: Primary screen for A673 cells (AID 1347092). Also: nearly all actives have a fitted effect of over 45% in size. The method, boiled down: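 Cell viability of A673 measured by CellTiter-Glo ATP luminescence after 48 hours compound exposure. Dilution series spanned 0.78 nM to 46 µM (MIPE, 11-point) or 0.59 nM to 46 µM (NPC, 8-point); bortezomib 2.3 uM positive control.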

Take `COc1cc(C)nc(-n2nc(C)cc2OC)n1`: the outcome in experiment [1] was inactive. The Potency result in experiment [2], in experiment [3], in experiment [4], in [5], in experiment [6] and in experiment [7] was “inactive” throughout. For the same compound, the Potency result in [8], in experiment [9], in experiment [10] and in [11] was “inactive” in each case.

For `CCC1NC(=O)c2cc(S(N)(=O)=O)c(Cl)cc2N1` (stereo not given), the compound was called inactive in [1]. Besides, the Potency result in [2], in experiment [3], in [4], in [5], in experiment [6] and in experiment [7] was “inactive” each time. Besides, the Potency entry in experiment [12], in experiment [9] and in experiment [10] was “inactive” in each case.

Consider `CN(C)CCC[C@@]1(c2ccc(F)cc2)OCc2cc(C#N)ccc21`, for which the compound was called inactive in [1]. Besides, the Potency result in experiment [2], in experiment [3], in experiment [4], in [5], in [6] and in [7] was “inactive” throughout. Also, the Potency result in experiment [8], in experiment [12], in [10] and in experiment [11] was “inactive” in each case.

For the compound `CC[N+](C)(CC)CCOC(=O)C(O)(c1ccccc1)C1CCCCC1` (stereo not given), the compound was classed as inactive in [1]. The Potency result in experiment [2], in experiment [3], in experiment [4], in experiment [5], in [6] and in [7] was “inactive” throughout. In addition, the Potency entry in experiment [8], in [12], in experiment [10] and in [11] was “inactive” in each case.

Turning to `C[N+]1(CC2COC(c3ccccc3)(C3CCCCC3)O2)CCCCC1` (stereo not given), in [1], the compound was called inactive. Moreover, the Potency result in [2], in experiment [3], in [4], in experiment [5], in experiment [6] and in [7] was “inactive” each time. The Potency result in experiment [8], in [12] and in [11] was “inactive” each time.

Turning to `CC(=O)Nc1ccc(OCC(O)CNC(C)C)cc1` (stereo not given), the compound was called inactive in experiment [1]. Further, the Potency result in [2], in experiment [3], in experiment [4], in experiment [5], in experiment [6] and in experiment [7] was “inactive” each time. In addition, the Potency entry in experiment [8], in [12], in experiment [10] and in experiment [11] was “inactive” throughout.

As for `Nc1ccc(C(=O)NCC(=O)O)cc1`, the call in experiment [1] was inactive. Moreover, the Potency entry in experiment [2], in experiment [3], in experiment [4], in [5], in experiment [6] and in experiment [7] was “inactive” each time. The Potency entry in experiment [8], in experiment [12], in experiment [10] and in experiment [11] was “inactive” throughout.

Take `CC(C)NCC(O)c1ccc2ccccc2c1` (stereo not given): in experiment [1], the outcome was inactive. The Potency result in experiment [2], in experiment [3], in [4], in [5], in experiment [6] and in experiment [7] was “inactive” throughout. For the same compound, the Potency result in [12], in experiment [9], in experiment [10] and in experiment [11] was “inactive” each time.

For `NC1CCN(c2nc3c(cc2F)c(=O)c(C(=O)O)cn3-c2ccc(F)cc2F)C1` (stereo not given), in [1], the compound was called inactive. For the same compound, the Potency entry in experiment [2], in experiment [3], in experiment [4], in experiment [5], in [6] and in experiment [7] was “inactive” each time. For the same compound, the Potency entry in experiment [9] and in experiment [10] was “inactive” each time.

As to `Cc1ccccc1OCC(O)CO` (stereo not given), the compound was classed as inactive in experiment [1]. Further, the Potency entry in experiment [2], in experiment [3], in [4], in experiment [5], in experiment [6] and in experiment [7] was “inactive” in each case. Further, the Potency entry in experiment [12], in experiment [9], in experiment [10] and in experiment [11] was “inactive” each time.

As to `COc1ccc(-c2cc(C(F)F)nn2-c2ccc(S(N)(=O)=O)cc2)cc1F`, the compound was called inactive in experiment [1]. For the same compound, the Potency entry in [2], in [3], in [4], in [5], in experiment [6] and in experiment [8] was “inactive” each time. Besides, the Potency result in [12], in [9], in experiment [10] and in experiment [11] was “inactive” each time.

As for `CN(C)CCN1C(=O)c2ccccc2N(C)c2ccccc21`, the call in experiment [1] was inactive. In addition, the Potency entry in [2], in [3], in experiment [4], in [5], in experiment [6] and in [8] was “inactive” each time. The Potency result in [12], in experiment [9], in [10] and in experiment [11] was “inactive” throughout.

Consider `CCOC(=O)[C@@](C)(N)Cc1ccc(O)c(O)c1`, for which the result in experiment [1] was inactive. Moreover, the Potency result in experiment [2], in [3], in experiment [4], in experiment [5], in experiment [8] and in experiment [10] was “inactive” throughout. In [6], the Potency is 21 µM (active).

As to `CC(C(=O)O)c1cccc(Oc2ccccc2)c1` (stereo not given), in experiment [1], the outcome was inactive. Further, the Potency entry in [2], in [3], in experiment [4], in experiment [5], in [6] and in experiment [8] was “inactive” throughout. The Potency entry in experiment [12], in experiment [9], in [10] and in experiment [11] was “inactive” throughout.

Regarding `CNCCc1ccccn1`, the outcome in experiment [1] was inactive. Besides, the Potency result in experiment [2], in [3], in [4], in experiment [5], in experiment [6] and in [8] was “inactive” each time. In addition, the Potency result in [12], in [9], in [10] and in experiment [11] was “inactive” throughout.

With `CCCCCCCCOc1ccc(C(=O)c2ccccc2)c(O)c1`, the result in experiment [1] was inactive. Moreover, the Potency entry in [2], in experiment [3], in [4], in experiment [5], in experiment [6] and in experiment [8] was “inactive” in each case. Also, the Potency result in [12], in [9], in experiment [10] and in experiment [11] was “inactive” throughout.

For the compound `Cc1cc2c(OCC(CNC(C)(C)C)OC(=O)c3ccccc3)cccc2[nH]1` (stereo not given), the result in [1] was inactive. Also, the Potency result in [2], in experiment [3], in [4], in experiment [5], in experiment [6] and in [8] was “inactive” throughout. Besides, the Potency result in experiment [12], in experiment [10] and in [11] was “inactive” each time.

As to `O=C(O)CCC(=O)Nc1ccc(S(=O)(=O)Nc2nccs2)cc1`, in experiment [1], the outcome was inactive. In addition, the Potency result in [2], in experiment [3], in experiment [4], in [5], in experiment [6] and in [8] was “inactive” each time. For the same compound, the Potency result in experiment [12], in [10] and in experiment [11] was “inactive” each time.

`NC(=S)N/N=C/c1cccnc1`: in experiment [1], the call was inactive. Besides, the Potency entry in experiment [2], in experiment [3], in [4], in experiment [5], in experiment [6] and in experiment [8] was “inactive” in each case. Moreover, the Potency result in experiment [12], in experiment [9], in [10] and in [11] was “inactive” throughout.

Source of the values: PubChem BioAssay (NCATS).
